Assay outcomes (PubChem)
An excerpt weighted towards active compounds, which were near 6.8% of everything screened.
C diff growth – C. difficile growth inhibitors, primary screen, HTS; Clostridium difficile clinical isolate growth, OD600, 24 h; hits give low values; AID 1259249, 2017; growth activity, negative = inhibition, % at 16 µg/mL (by protocol); actives 0.25% (n = 86,000);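 active means mean growth activity at or below -80% and every replicate also at or below -80%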;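 further: 0% = DMSO wells and -100% = levofloxacin 16 µg/mL wells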
Tcruzi prolif – T. cruzi intracellular proliferation inhibitors, primary screen, cell-based, beta-gal Tulahuen parasites, NIH3T3 host, luminescence. actives 5.9% (n = 77,000). AID 624255, 2012. inhibition, % at 8.34 µM. T. cruzi beta-gal in NIH3T3, GalScreen luminescence, 90 h;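 active means mean inhibition above about 93%, with at least 55% of replicates each passing it, limit read from the data, passing the limit was not always enough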
Pf Dd2 inh – P. falciparum Dd2 growth inhibitors, primary screen, SYBR Green fluorescence, single dose replicates | 72 h; hits give low values | activity change, % at 10 µM | actives 2.3% (n = 94,000); in the data active means activity change below about -80%
* = called active by the depositor; ? = inconclusive; . = no result given; ! = not confirmed by another sample.

SMILES | C diff growth | Tcruzi prolif | Pf Dd2 inh
C[C@H]1CCCCO[C@H](CN(C)CC2CC2)[C@@H](C)CN([C@@H](C)CO)C(=O)c2cc(NC(=O)Nc3ccc4c(c3)OCO4)ccc2O1 | 3.7 | 33.1 | -90.1*
C[C@@H]1CN([C@@H](C)CO)S(=O)(=O)c2ccc(-c3ccccc3F)cc2O[C@@H]1CN(C)C | 1.1 | 59.9 | -19.7
C[C@@H]1CN([C@@H](C)CO)S(=O)(=O)c2ccc(C3=CCCC3)cc2O[C@@H]1CN(C)S(C)(=O)=O | . | -36.0 | 17.2
COc1ccc(NC(=O)N(C)C[C@@H]2OCCCC[C@H](C)Oc3ccc(N(C)C)cc3C(=O)N([C@H](C)CO)C[C@@H]2C)cc1 | -1.4 | 41.4 | -0.9
CCCNC(=O)N1CC2(CN(C(=O)C3CCCC3)C2)c2c([nH]c3cc(OC)ccc23)[C@H]1CO | -0.5 | . | -25.1
C[C@@H]1CCCCO[C@H](CN(C)C(=O)Nc2ccc(F)cc2)[C@H](C)CN([C@H](C)CO)C(=O)c2cc(NS(=O)(=O)c3ccccc3)ccc2O1 | 9.9 | 60.0 | -90.8*
C[C@@H]1CCCCO[C@@H](CN(C)C(=O)Nc2ccccc2)[C@H](C)CN([C@H](C)CO)C(=O)c2cc(NS(=O)(=O)c3cn(C)cn3)ccc2O1 | 12.3 | 37.7 | 5.5
CCCN(C)C[C@H]1OCCCC[C@H](C)Oc2ccc(NS(=O)(=O)c3ccc(OC)cc3)cc2C(=O)N([C@H](C)CO)C[C@H]1C | 1.2 | 81.6 | -86.3*
C[C@@H]1CCCCO[C@@H](CN(C)C(=O)CCCN(C)C)[C@H](C)CN([C@@H](C)CO)C(=O)c2cc(NS(=O)(=O)c3ccc(Cl)cc3)ccc2O1 | -3.5 | 38.8 | -0.5
CO[C@@H]1CN(C)C(=O)c2ccc(NC(=O)c3nc4ccccc4s3)cc2OC[C@@H](C)N(Cc2ccncc2)C[C@@H]1C | . | . | -71.7
Cc1ccccc1-c1ccc([C@@H]2[C@H](CO)N3CCCCN(C(=O)c4cccnc4)C[C@@H]23)cc1 | -9.7 | 71.0 | -27.7
COc1ccccc1-c1ccc([C@@H]2[C@@H]3CN(S(=O)(=O)c4ccc(-c5ccccc5)cc4)C[C@H]2N3)cc1 | 5.7 | . | -89.2*
CCC(=O)Nc1ccc2c(c1)C(=O)N(C)C[C@H](OC)[C@H](C)CN(Cc1ccccc1)[C@@H](C)CO2 | . | -1.9 | -22.7
COc1ccc2c3c([nH]c2c1)[C@H](CO)N(C(=O)Nc1ccc(F)cc1)CC31CN(Cc2cc(F)ccc2F)C1 | -11.8 | . | -75.3
C[C@H]1CCCCO[C@H](CN(C)C(=O)Nc2ccc(F)cc2)[C@@H](C)CN([C@@H](C)CO)C(=O)c2cc(NS(=O)(=O)c3ccc(F)cc3)ccc2O1 | -2.4 | 57.1 | -69.4
C[C@@H]1CN([C@@H](C)CO)C(=O)c2cc(C#CCN(C)C)cnc2O[C@@H]1CN(C)S(=O)(=O)c1ccccc1 | -1.6 | 40.8 | 24.9
O=C(C[C@H]1C[C@H]2c3cc(NS(=O)(=O)c4ccccc4)ccc3O[C@H]2[C@@H](CO)O1)N1CCCCC1 | -2.8 | 38.8 | -7.7
COc1cccc(NC(=O)N(C)C[C@H]2Oc3cc(C#Cc4ccccc4)ccc3S(=O)(=O)N([C@@H](C)CO)C[C@H]2C)c1 | -2.1 | 120.1* | ?
COc1ccc2c3c([nH]c2c1)[C@H](CO)N(Cc1cc(F)ccc1F)CC31CN(C(=O)C2CCC2)C1 | -6.8 | . | -87.5*
C[C@@H]1CCCCO[C@@H](CN(C)Cc2ccc3c(c2)OCO3)[C@H](C)CN([C@@H](C)CO)C(=O)c2cc(N(C)C)ccc2O1 | -1.3 | 102.0*! | 25.3
COc1ccc(NC(=O)C(OC(=O)c2ccccc2)c2cccs2)cc1 (stereo not drawn) | -5.4 | . | .
COc1ccc2c3c(n(C)c2c1)[C@@H](CO)N(C(=O)NC(C)C)CC31CN(CC2CCOCC2)C1 | -5.5 | . | 32.7
C[C@@H]1CCCCO[C@H](CN(C)S(=O)(=O)c2ccc(F)cc2)[C@@H](C)CN([C@@H](C)CO)C(=O)c2cc(NC(=O)c3ccccc3)ccc2O1 | 6.7 | . | -84.2*
C[C@H](CO)N1C[C@H](C)[C@@H](CN(C)C(=O)C2CCCCC2)Oc2cc(C#CCN(C)C)ccc2S1(=O)=O | 2.6 | . | -18.5
C[C@H](CO)N1C[C@H](C)[C@H](CN(C)C(=O)Nc2ccc(C(F)(F)F)cc2)Oc2ncc(Br)cc2C1=O | 0.6 | 25.9 | 17.9
SMILES | C diff growth | Tcruzi prolif | Pf Dd2 inh
COc1ccc2c3c([nH]c2c1)[C@@H](CO)N(C(=O)Nc1ccc(F)cc1)CC31CN(S(=O)(=O)c2cccs2)C1 | -94.7* | . | -17.4
CO[C@@H](CN(C)C(=O)Nc1ccc(Cl)cc1)[C@H](C)CN(Cc1ccccc1Cl)[C@H](C)CO | . | 84.7 | -35.2
C[C@@H]1CN([C@@H](C)CO)C(=O)c2c(c3ccccc3n2C)-c2ccccc2CO[C@H]1CN(C)S(=O)(=O)c1ccc(C(F)(F)F)cc1 | 44.5 | . | -89.3*
COc1ccc(C#Cc2ccc([C@H]3[C@H](CO)N4CCCCN(C(=O)Nc5ccccc5F)C[C@@H]34)cc2)cc1 | -8.2 | 83.6 | -75.4
O=C(C[C@@H]1C=C[C@H](NC(=O)Nc2ccc3c(c2)OCO3)[C@@H](CO)O1)NCc1ccc2c(c1)OCO2 | -5.9 | -5.3 | 4.3
C#Cc1ccc([C@H]2C=C(C(=O)N3CCOCC3)O[C@@H](OCCCCO)C2)cc1 | -10.4 | . | .
COc1cccc(NC(=O)N2C[C@H](O)COC[C@H]3O[C@H](CC(=O)NC4Cc5ccccc5C4)CC[C@@H]32)c1 | 0.8 | -38.4 | -54.0
CC(C)CC#Cc1ccc2c(c1)O[C@H](CN(C)Cc1ccc3c(c1)OCO3)[C@H](C)CN([C@H](C)CO)S2(=O)=O | 19.7 | 89.2 | -32.7
CC(=O)N[C@H]1CC[C@@H](CCNC(=O)Nc2ccc(C(F)(F)F)cc2)O[C@@H]1CO | -77.2 | 16.2 | 11.3
Cc1ccc(S(=O)(=O)N(C)C[C@@H]2Oc3cc(C#Cc4ccncc4)ccc3S(=O)(=O)N([C@@H](C)CO)C[C@@H]2C)cc1 | 2.5 | -9.3 | -84.6*
Cc1ccc(S(=O)(=O)NCC[C@@H]2CC[C@H](NS(=O)(=O)c3ccccc3Cl)[C@H](CO)O2)cc1 | 0.8 | 18.5 | -10.6
C[C@@H]1CCCCO[C@@H](CN(C)C(=O)Nc2ccc3c(c2)OCO3)[C@@H](C)CN([C@@H](C)CO)C(=O)c2cc(NC(=O)Nc3ccccc3)ccc2O1 | 10.3 | 64.5 | -56.1
COc1ccc2c3c([nH]c2c1)[C@@H](CO)N(Cc1ccccc1Cl)CC31CCN(C(=O)C2CC2)CC1 | 7.4 | . | -86.8*
O=C(C[C@H]1CC[C@@H]2[C@H](COC[C@H](O)CN2C(=O)c2ccc(F)cc2)O1)Nc1nccs1 | . | 10.3 | 10.5
C[C@H](CO)N1C[C@H](C)[C@H](CN(C)C(=O)Nc2ccc(C(F)(F)F)cc2)Oc2c(NC(=O)CCCCCC(=O)Nc3ccccc3N)cccc2C1=O | -11.5 | . | -88.6*
C[C@H]1CN([C@@H](C)CO)S(=O)(=O)c2ccc(C#Cc3ccccc3)cc2O[C@H]1CN(C)C(=O)Cc1ccccn1 | -2.9 | 69.1 | -85.8*
COCC(=O)Nc1ccc2c(c1)C(=O)N(C)[C@H]1CC[C@H](CC(=O)NCc3ccccc3F)O[C@H]1CO2 | 1.2 | -27.0 | -13.0
O=C(Nc1ccc(F)cc1)N1CCCCN2[C@@H](CO)[C@@H](c3ccc(-c4cccc(F)c4)cc3)[C@@H]2C1 | -98.6* | 50.5 | -52.8
